Source: PubChem BioAssay AID504660 (National Center for Advancing Translational Sciences (NCATS), 2011)
Several values for one entry are separate records, joined by “and”; a condition that tells them apart may be missing. Equal values may be shown once. The campaign covered roughly 360,000 compounds. About 3,700 (1%) were called active. Cut-off read from the data, not from the text of the source: active = activation above about 30%; inactive = the rest. Many of the other results were omitted from the sample, so actives are more common in it than they were. Some compounds were tested as several samples or in several runs, with calls that do not always agree.

Target: D(1A) dopamine receptor (Homo sapiens) (UniProt P21728)
Sequence (P21728 whole entry, looked up): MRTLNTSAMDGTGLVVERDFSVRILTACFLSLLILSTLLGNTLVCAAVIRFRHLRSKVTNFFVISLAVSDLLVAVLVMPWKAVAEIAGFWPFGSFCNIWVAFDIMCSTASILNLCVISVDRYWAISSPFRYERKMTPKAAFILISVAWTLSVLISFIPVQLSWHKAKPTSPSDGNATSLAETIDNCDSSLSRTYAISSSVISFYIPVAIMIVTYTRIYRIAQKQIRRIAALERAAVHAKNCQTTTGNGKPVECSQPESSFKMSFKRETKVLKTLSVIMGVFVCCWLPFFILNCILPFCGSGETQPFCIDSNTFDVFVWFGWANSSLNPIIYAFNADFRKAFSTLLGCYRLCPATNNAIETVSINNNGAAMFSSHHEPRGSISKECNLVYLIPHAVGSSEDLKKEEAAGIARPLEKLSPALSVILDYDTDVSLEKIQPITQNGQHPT
Experiment: Allosteric Agonists of the Human D1 Dopamine Receptor: qHTS; note: 0% is about no effect
Settings: HEK293 T-REx D1 cells, calcium flux, agonist mode; at 2 µM; stronger effect = higher value
How it was run: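 Agonism was scored from calcium flux recorded over 180 s (1 read/s) after pintool compound addition, following a 10-cycle baseline. Cells were inducible force-coupled HEK293 TREx D1, plated overnight at 30 C and loaded with no-wash calcium dye.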

| Structure (SMILES) | activation |
| --- | --- |
| CCCCCOC(=O)c1ccc(N2C(=O)C3C4C=CC(C4)C3C2=O)cc1 (centres undefined) | 19.5% (inactive) |
| COCCN(Cc1ccccc1)C(=O)Cc1ccc(S(=O)(=O)N2CCOCC2)s1 | 134% (active) |
| Cc1oc(-c2ccccc2F)nc1CN1CCC(C(=O)NCCc2ccc(Cl)cc2)CC1 | 34.8% (active) |
| Cc1ccc(OCCNC(=O)CCNS(=O)(=O)c2ccc(Br)cc2)cc1 | 74% (active) |
| COc1ccccc1CNC(=O)c1ccc(CS(=O)(=O)c2ccccc2)o1 | 30.2% (active) |
| CC1(c2ccc(Cl)cc2)NC(=O)N(CC(=O)c2ccc3c(c2)OCO3)C1=O (centres undefined) | 53.1% (active) |
| COc1cc(C(=O)NCc2ccncc2)cc(Br)c1OCc1ccccc1 | 62.9% (active) |
| Oc1ccc(-c2nc3ccc(Cl)cn3c2Nc2ccc3c(c2)OCO3)cc1 | 2.27% (inactive) |
| Cc1ccc(C(=O)N/C(=C/c2ccco2)C(=O)NCCc2c[nH]c3ccccc23)cc1C | 2.88% (inactive) |
| Cc1nn(C)cc1N1C(=O)c2cccc3c(N)ccc(c23)C1=O | 244% (active) |
| Fc1cccc(Cl)c1COc1ccc(-c2nnco2)cc1 | 4.97% (inactive) |
| COc1cccc(-n2ccn(CC(=O)NCc3ccc(C)cc3)c(=O)c2=O)c1 | 14.3% (inactive) |
| C=CCC1=C/C(=C\c2c(N)n3nc(CC(=O)N4CCOCC4)sc3nc2=O)C=C(OC)C1=O | 38.1% (active) |
| CC(C)CCN(C(=O)Nc1ccc(Cl)c(Cl)c1)C(C)c1cccs1 (centres undefined) | 23.8% (inactive) |
| Cc1nc(SCCOc2ccc(Cl)cc2)[nH]c(=O)c1Cc1ccccc1 | -1.18% (inactive) |
| CCOc1cccc2cc(-c3cn4c(n3)sc3cc(C)ccc34)c(=O)oc12 | 0.779% (inactive) |
| O=C1C(F)N([S+](=O)([O-])c2ccc3c(c2)OCCO3)CCN1[S+](=O)([O-])c1c(F)cccc1F (centres undefined) | -0.431% (inactive) |
| Cc1ccc2nc(N3CCN(c4cccc(Cl)c4)CC3)c3nnnn3c2c1 | 0.249% (inactive) |
| N=c1n(CCc2ccccc2)c2ccccc2n1Cc1ccccc1F | 100% (active) |
| COc1ccc(C(=O)NC(=S)N2CCNC(=O)C2CC(=O)OC(C)C)cc1 (centres undefined) | 2.67% (inactive) |
| CCOc1cccc(C(=O)Nc2nnc(S(=O)(=O)N(C)c3ccc(C)cc3)s2)c1 | -0.514% (inactive) |
| CSc1ccc(CCNC(=O)c2ccc3c(c2)nc2n3CCOC2)cc1 | 0.926% (inactive) |
| O=C(/C=C/c1ccc(F)cc1)NC(=S)NNC(=O)c1cccnc1 | 1.33% (inactive) |

| Structure (SMILES) | activation |
| --- | --- |
| COc1cccc(CNc2nccn(-c3ccc(OC)c(OC)c3)c2=O)c1 | 1.78% (inactive) |
| CCOC(=O)NN1C(=O)c2ccccc2NC1c1ccccc1O (centres undefined) | 0.398% (inactive) |
| Cc1noc(C)c1-c1ccc2ncnc(NC(C)c3ccco3)c2c1 (centres undefined) | -0.27% (inactive) |
| N#C/C(=C/c1ccc(N2CCCCC2)o1)C(=O)NCCc1c[nH]c2ccccc12 | 78.8% (active) |
| COc1ccc(N2CCN(C(=O)CSCc3nc(-c4ccccc4Cl)oc3C)CC2)cc1 | 7.67% (inactive) |
| CCN(C(=O)Cn1cc(S(=O)(=O)N2CCN(c3ccccc3F)CC2)c2ccccc2c1=O)c1ccc(C)c(C)c1 | 11.2% (inactive) |
| Cn1c(COc2ccccc2C(C)(C)C)nc2ccccc21 | 19.9% (inactive) |
| COc1ccccc1CN1CCC(CNC(=O)c2cnn(-c3cccc(Cl)c3)c2C2CCN(C(=O)OC(C)(C)C)CC2)CC1 | 9.95% (inactive) |
| O=C(c1ccc2c(c1)N(Cc1ccccc1)C(=O)c1ccccc1S2(=O)=O)N1CCCC1 | 0.455% (inactive) |
| COc1ccccc1N1CCN(Cc2ccc(OC)c3ccccc23)CC1 | 0.832% (inactive) |
| Cc1noc2ncnc(NCc3ccccc3Cl)c12 | 21.4% (inactive) |
| CN1CCN(CCCNC(=O)c2ccc(/C=C3\Oc4ccccc4N(Cc4ccc(Cl)cc4)C3=O)cc2)CC1 | 87.5% (active) |
| CCN(CC)c1ccc2oc(=O)c(C)nc2c1 | 192% (active) |
| CCC(=O)Nc1ccc2nc(SCC(=O)N3CCc4ccccc43)sc2c1 | 4.11% (inactive) |
| Cn1c(=O)c2c(nc(SCC(=O)Nc3ccc(F)cc3)n2Cc2ccc(Cl)cc2)n(C)c1=O | -0.966% (inactive) |
| CCCC12CN3CC(C)(CN(C1)C3c1ccccc1Cl)C2=O (centres undefined) | -0.996% (inactive) |
| c1ccc(COc2ccccc2CNCc2cccnc2)cc1 | 34.6% (active) |
| Cc1ccccc1Nc1c(-c2ccccc2)nc2ncccn12 | -0.718% (inactive) |
| Cn1nnnc1Sc1ncnc2scc(-c3ccccc3[N+](=O)[O-])c12 | 1.58% (inactive) |
| O=C(NCCc1c[nH]c2ccccc12)C1CCN(Cc2ccc(Br)cc2)CC1 | 35.5% (active) |
| COc1ccc(Cl)cc1S(=O)(=O)N1CCC(O)(c2ccc(Cl)cc2)CC1 | 4.61% (inactive) |
| CCOc1ccc(Nc2oc(/C=C/c3ccc(F)cc3)nc2C#N)cc1 | -0.316% (inactive) |
| COc1cc(OC)c(NC(=O)c2cc(S(=O)(=O)N3CCCC3)cn2C)cc1Cl | 0.318% (inactive) |

| Structure (SMILES) | activation |
| --- | --- |
| c1ccc2cc(OCCN3CCCC3)ccc2c1 | 5.59% (inactive) |
| Cc1ccc(NC(=O)c2cn3c4c(ccc(Cl)c4c2=O)OC(C)C3)cc1C (centres undefined) | 2.01% (inactive) |
| O=S(=O)(Nc1ccccc1N1CCOCC1)c1ccc(Cl)s1 | 0.142% (inactive) |
| CCOC(=O)/C(C#N)=C/c1ccc(N2CCCCC2)cc1 | 68.9% (active) |
| COc1cccc(NS(=O)(=O)c2ccc3[nH]cc(C(=O)NCCCOC(C)C)c(=O)c3c2)c1 | 122% (active) |
| Cc1ccc(-c2noc(CSc3nnc(-c4ccc(Cl)cc4)n3C)n2)cc1 | -2.32% (inactive) |
| COc1ccc(C(CCNCc2ccccc2F)c2ccc(F)cc2)cc1 (centres undefined) | 41.1% (active) |
| O=C(CNC(=O)c1ccccc1F)c1ccc(Br)cc1 | -0.969% (inactive) |
| Cc1c(CCOC(=O)c2cc([N+](=O)[O-])ccc2Cl)sc[n+]1CCCCS(=O)(=O)[O-] | 2.52% (inactive) |
| O=C(NCCc1ccccc1)c1ccc2c(c1)N(Cc1ccccc1)C(=O)c1ccccc1S2(=O)=O | 5.9% (inactive) |
| CCOc1ccc(NC(=O)CC2C(=O)N(c3cccc(OC)c3)C(=O)N2C2CCCCC2)cc1 (centres undefined) | 2.76% (inactive) |
| COc1ccc(C(=O)Nc2cccc(C(=O)OCc3cc(=O)n4c5c(sc4n3)CCCC5)c2)cc1 | 0.659% (inactive) |
| O=C(CSc1oc(-c2ccco2)nc1S(=O)(=O)c1ccccc1)c1ccc(Cl)cc1 | 5.58% (inactive) |
| COc1cccc(C(=O)NC2CCN(C#N)CC2)c1 | 0.293% (inactive) |
| CCn1c2ccccc2c2nnc(N3CCN(c4cc(C)ccc4C)CC3)nc21 | -0.584% (inactive) |
| COc1ccc(CCNC(=O)c2ccc(CS(=O)(=O)c3ccc(Br)cc3)o2)cc1OC | 17.3% (inactive) |
| CCc1nn(CC(=O)N2CCN(c3cccc(C(F)(F)F)c3)CC2)c(=O)c2cc3occc3n12 | -1.81% (inactive) |
| CCn1cc(C(=O)NCc2ccccc2)c(=O)c2cc(S(=O)(=O)N3CCCCC3)ccc21 | 1.41% (inactive) |
| COc1cc(-c2cc3n(C)c(C)c(CCC(=O)Nc4ccc(F)cc4)c(=O)n3n2)cc(OC)c1OC | 0.314% (inactive) |
| Cc1ccccc1NC(=O)Cn1c(=O)n(CC2CCC(C(=O)NCCc3ccccc3)CC2)c(=O)c2ccccc21 (centres undefined) | 0.988% (inactive) |
| COc1ccccc1OCCNCC(O)COc1cccc2[nH]c3ccccc3c12 (centres undefined) | 17.7% (inactive) and 34% (active) |
| Cc1cc(C)c(NC(=O)CSc2nc3nccnc3c(=O)n2CCc2c[nH]c3ccccc23)c(C)c1 | 2.34% (inactive) |
| O=C(CCS(=O)(=O)c1ccccc1)N(Cc1cccnc1)c1nc2c(F)cccc2s1 | 7.8% (inactive) |

| Structure (SMILES) | activation |
| --- | --- |
| CCOCCCNC(=O)c1cn(CC)c2ccc(S(=O)(=O)N3CCc4ccccc4C3)cc2c1=O | 0.286% (inactive) |
| O=C(CCc1ccccc1)Nc1nn[nH]n1 | 3.14% (inactive) |
| O=C(Nc1cccc(-c2nc3ccccc3o2)c1)c1cccc(Br)c1 | 11.1% (inactive) |
| CCOC(=O)c1cc2ccccc2n1CC(=O)c1ccccc1 | 6.36% (inactive) |
| COc1cc(N2CCCC2)c(OC)cc1/C=C(/C#N)c1cccc(Br)c1 | 34.6% (active) |
| CCOc1ccc(N(Cc2ccccc2)C(=O)c2nc(S(C)(=O)=O)ncc2Cl)cc1 | 1.14% (inactive) |
| COc1ccccc1CNS(=O)(=O)c1ccc2c(c1)NC(=O)CS2 | 4.9% (inactive) |
| CCCCCCn1nnc2sc(-c3ccccc3)cc2c1=O | 2.52% (inactive) |
| COc1cccc(/C=C/C(=O)OCC(=O)N2CCCc3ccccc32)c1 | 9.89% (inactive) |
| COc1ccc(C(=O)N2CCC(c3nc4ccccc4o3)CC2)cc1 | 0.0167% (inactive) |
| CCn1cc(CN2CCC(C(=O)Nc3cccc(-c4cccc(Cl)c4)c3)CC2)c(C)n1 | 17.5% (inactive) |
| O=C(NC1CC(=O)N(c2ccc(F)cc2)C1)c1cccs1 (centres undefined) | 1.75% (inactive) |
| COc1ccc(-c2nc(CN3CCC(C(=O)NCc4ccccc4)CC3)c(C)o2)cc1OC | -1.51% (inactive) |
| Cc1sc(C2C(C#N)=C(N)N(c3cccc(Cl)c3)C3=C2C(=O)CCC3)cc1CN1CCOCC1 (centres undefined) | -0.583% (inactive) |
| CCc1cccc(C)c1Nc1c(-c2ccc(N(C)C)cc2)nc2ncccn12 | 51.7% (active) |
| Cc1ccc(S(=O)(=O)N2CCC(C(=O)Nc3cc(C)ccc3C)CC2)cc1 | 1.28% (inactive) |
| CCc1cccc(NC(=O)c2cnc(N3CCOCC3)c3ccccc23)c1 | -0.292% (inactive) |
| COc1ccc(-n2cc(CNC3CCOCC3)c(-c3cccc(F)c3)n2)cc1 | 14.3% (inactive) |
| Cc1[nH]c2ccccc2c1C(c1ccccc1)c1cccs1 (centres undefined) | 0.783% (inactive) |
| COc1ccccc1CNC(=O)CCn1c(=O)c2ccccc2n(CC(=O)Nc2ccc(Br)cc2F)c1=O | 0.0005% (inactive) |
